Reference: PubChem BioAssay (NCATS)
Records with an inconclusive call do not appear. Entries that show only a call come without a potency. Activity calls are given as the source filed them. Calls follow the shape of the dose curve; as a rule, active = well fitted inhibition curve with a large enough effect; inconclusive = small, poorly fitted or top-dose-only effect; inactive = flat fitted curve, though single readings scatter.

Target: Phospholipid hydroperoxide glutathione peroxidase GPX4 (Homo sapiens) (UniProt P36969)
Test: Primary qHTS Assay for Inhibitors of Recombinant Selenoprotein Glutathione Peroxidase 4 (GPX4) (AID 1845192); also: nearly all actives have a fitted effect of over 65% in size
Conditions: recombinant GPX4, GR-coupled NADPH fluorescence, 15 min; series mostly up to 50 µM
Excerpt: Assay Provider: Elias S.J. Arner MD PhD.
Department of Medical Biochemistry and Biophysics
Karolinska Institutet, Solna, Stockholm, Sweden
Selenoprotein glutathione peroxidases (GPX), like the ubiquitously expressed GPX1 and the ferroptosis modulator GPX4, enact their antioxidant activities by reducing hydroperoxides using glutathione. […] GPX1 and GPX4 inhibitors have thus shown promise as anti-cancer agents. Existing inhibitors are often promiscuous, or modulate GPX activity only indirectly, so novel direct inhibitors identified through screening against GPX1 and GPX4 could be valuable. Here, we developed optimized glutathione reductase (GR)-coupled GPX assays for the biochemical high-throughput screen (HTS) of almost 12,000 compounds with known mechanisms of action. Initial hits were triaged using a GR counter-screen, assessed for isoform specificity using a separate GPX2 assay, and were assessed for general selenocysteine-targeting activity using a thioredoxin reductase (TXNRD1) assay. With this suite of assays, we identified novel GPX1/GPX2- and GPX4-specific inhibitors and can here present a validated pipeline for future discovery research for selenoprotein-targeting agents.
SEQUENCE No. (e.g., 1, 2, 3, etc.); […] (e.g., Cells, Incubation, Reagent, etc.); VALUE; DESCRIPTION.
1; Reagent 1; 3 uL; 333.33 nM GPx4 enzyme or no enzyme control in 1536-well, black, solid Greiner assay plate.
2; Compound; 25 nL; Kalypsis pin tool (Wako USA) equipped with a 1536-well pin head.
3; Incubation; 30 min; room temperature.
4; Reagent 2; 1 uL; 500 nM GR, 5 mM GSH, 2.5 mM NADPH solution
5; Reagent 3; 1 uL; 2.5 mM CHP in 50% EtOH.
6; Detection; Fluorescence; ViewLux microplate reader, excitation 340 nm and emission 450 nm.
7; Incubation; 15 min; room temperature.
8; Detection; Fluorescence; ViewLux microplate reader, excitation 340 nm and emission 450 nm.
NOTES (numbers refer to Sequence numbers above)
1. 3 µL of 333.33 nM GPX4 and 0.016% BSA in assay buffer (50 mM Tris-HCl, 2 mM EDTA (pH 7.5), 150 mM NaCl) was added to columns 3-48 of 1536-well plates using a BioRAPTR Flying Reagent Dispenser (Let's Go Robotics (LGR), Carlsbad, CA). A no-enzyme control (0.01% BSA in TES assay buffer) was added to columns 1-2.
2. 25 nL, library and DMSO controls were added to each well with a pin tool (Kalypsys).
3. The assay plates were incubated for 30 minutes at room temperature.
4. 1 µL of master mix (500 nM glutathione reductase (GR), 5 mM reduced glutathione (GSH), 2.5 mM NADPH in assay buffer) was added.
5. 1 µL of cumene hydroperoxide (CHP) ([2.5 mM] in 50% EtOH) was then added within 5 minutes to initiate the reaction. Final concentrations were: 200 nM GPX4, 1 mM GSH, 0.5 mM CHP, 0.5 mM NADPH, 100 nM GR, 0.01% BSA.
6. Initial fluorescence readout (t=0) at 340/450 nm was measured using a ViewLux multimodal detector (PerkinElmer, Waltham, MA).
8. Endpoint fluorescence readout (t=15) at 340/450 nm was measured 15 min after room temperature incubation.

Sequence of Phospholipid hydroperoxide glutathione peroxidase GPX4 (Homo sapiens) (P36969 whole entry, looked up): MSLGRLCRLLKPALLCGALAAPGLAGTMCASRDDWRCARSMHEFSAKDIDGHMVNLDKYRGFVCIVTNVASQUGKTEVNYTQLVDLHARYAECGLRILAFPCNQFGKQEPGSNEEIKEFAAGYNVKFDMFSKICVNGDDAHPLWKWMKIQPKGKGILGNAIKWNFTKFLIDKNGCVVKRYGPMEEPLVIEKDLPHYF

| Compound | Potency | outcome |
| --- | --- | --- |
| OCc1ccc(Cl)cc1Cl | inactive | – |
| COC(=O)N/N=C/c1c[n+]([O-])c2ccccc2[n+]1[O-] | inactive | – |
| CCOc1ccc(C(=O)OCCN(CC)CC)cc1 | inactive | – |
| CC(=O)N[C@H]1[C@H]([C@H](O)[C@H](O)CO)OC(C(=O)O)=C[C@@H]1N=C(N)N | inactive | – |
| Cc1c(NC(=O)c2cccnc2)c(=O)n(-c2ccccc2)n1C | inactive | – |
| NCC1CCC(C(=O)Oc2ccc(CCC(=O)O)cc2)CC1 (stereo not given) | inactive | – |
| CCN1CC(CCN2CCOCC2)C(c2ccccc2)(c2ccccc2)C1=O (stereo not given) | inactive | – |
| CCN[C@H]1CN(CCCOC)S(=O)(=O)c2sc(S(N)(=O)=O)cc21 | inactive | – |
| Cc1cccc(Nc2ccccc2C(=O)O)c1C | inactive | – |
| COC(=O)c1ccc(O)cc1 | inactive | – |
| CCCCCOC(=O)Nc1nc(=O)n([C@@H]2O[C@H](C)[C@@H](O)[C@H]2O)cc1F | inactive | – |
| OC[C@@H](O)[C@@H](O)[C@H](O)[C@H](O)CO | inactive | – |
| CC(C)CCCC(C)CCCC(C)CCCCC(C)CCCC(C)CCCC(C)C (stereo not given) | inactive | – |
| Cn1cc(C(=O)[C@@H]2CCc3nc[nH]c3C2)c2ccccc21 | inactive | – |
| CC(=O)OC[C@H]1O[C@@](COC(C)=O)(O[C@H]2O[C@H](COC(C)=O)[C@@H](OC(C)=O)[C@H](OC(C)=O)[C@H]2OC(C)=O)[C@@H](OC(C)=O)[C@@H]1OC(C)=O | inactive | – |
| Cc1onc(-c2ccccc2)c1-c1ccc(S(N)(=O)=O)cc1 | inactive | – |
| NC(=O)CC[C@@H](N)C(=O)O | inactive | – |
| O=C(NCC(O)CO)c1c(I)c(C(=O)NCC(O)CO)c(I)c(N(CCO)C(=O)CO)c1I (stereo not given) | inactive | – |
| NC(N)=NCCN1CCCCCCC1 | – | inactive [at 0.409 µM] |
| C[C@@H](c1ncncc1F)C(O)(Cn1cncn1)c1ccc(F)cc1F (stereo not given in full) | inactive | – |

| Compound | Potency | outcome |
| --- | --- | --- |
| CCOc1cc(NC(C)=O)ccc1C(=O)OC | inactive | – |
| O=C(O)CCCCC1CCSS1 (stereo not given) | inactive | – |
| CC(=O)OCC(=O)[C@@]1(O)CC[C@H]2[C@@H]3CCC4=CC(=O)C=C[C@]4(C)[C@@]3(F)[C@@H](O)C[C@@]21C | inactive | – |
| CC(C)c1cc2c(cc1S(=O)(=O)O)[C@@]1(C)CCC[C@@](C)(C(=O)O)[C@@H]1CC2 | inactive | – |
| NC(=O)CCCCC1CCSS1 (stereo not given) | inactive | – |
| CC(=O)Nc1ccccc1 | inactive | – |
| Cc1cccc(C)c1NC(=O)CC12CCCN1CCC2 | inactive | – |
| CCCCCCCCCCCCCCCCCCO | inactive | – |
| C/C=C1\[C@H]2C=C(C)C[C@]1(N)c1ccc(=O)[nH]c1C2 | inactive | – |
| CC1(C)S[C@@H]2[C@H](N=CN3CCCCCC3)C(=O)N2[C@H]1C(=O)O | inactive | – |
| O=C1c2cccc(O)c2C(=O)c2c(O)cccc21 | inactive | – |
| CC(=O)N(CC(O)CN(C(C)=O)c1c(I)c(C(=O)NCC(O)CO)c(I)c(C(=O)NCC(O)CO)c1I)c1c(I)c(C(=O)NCC(O)CO)c(I)c(C(=O)NCC(O)CO)c1I (stereo not given) | inactive | – |
| O=C(/C=C/c1ccccc1)OCc1ccccc1 | inactive | – |
| Cc1cc(C)c(NC(=O)CN(CC(=O)O)CC(=O)O)c(C)c1Br | inactive | – |
| CCCCCCCCCCC(CO)CCCCCCCC (stereo not given) | inactive | – |
| COc1ccccc1Oc1c(NS(=O)(=O)c2ccc(C(C)(C)C)cc2)nc(-c2ncccn2)nc1OCCO | inactive | – |
| CC[N+](C)(CC)CCOC(=O)C1c2ccccc2Oc2ccccc21 | inactive | – |
| CCCCC1(COC(=O)CCC(=O)O)C(=O)N(c2ccccc2)N(c2ccccc2)C1=O | inactive | – |
| CCCC(O)C(CC)CO (stereo not given) | inactive | – |
| COC(=O)c1cccnc1 | inactive | – |
